Screens: PubChem BioAssay, National Center for Advancing Translational Sciences (NCATS)
Compounds with a hit are over-represented: about 21% of the library has one in this group of screens.
CHX counter: counter-screen hit for Shiga toxin inhibitors, cycloheximide; 12% of 300,000 active; cell reporter, cycloheximide protein synthesis inhibition counterscreen; max response, %; AID 2314; in the data active = max response mostly above about 13%, no sharp cut-off; inactive = mostly below about 14%; note: read at 38.3 µM for the half of the compounds with a filed dose; 0% is about no effect
NS1 inh: influenza NS1 inhibition. Potency, µM (doses to about 46.1 µM), for inactives: at the highest dose activity, positive = more growth. 0.4% of 270,000 active; note: potency is the fitted concentration of half-maximal effect; actives are rising curves; nearly all actives have a fitted effect of over 50% in size
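Compounds were scored for reversing the slow growth caused by influenza A NS1 in S. cerevisiae, measured by optical density at 600 nm. Assay medium contained 2% galactose at pH 6.0; NS1-free yeast of the same strain were the positive control.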
Shiga inhibitor: blocks Shiga toxin action in Vero cells; inhibition, % at 38.7 µM; 9.2% of 290,000 active; Vero cells, Shiga toxin protein synthesis inhibition reporter; in the data active = inhibition mostly above about 28%, no sharp cut-off; inactive = mostly below about 43%; note: 0% is about no effect
Pf growth 48h: P. falciparum growth inhibition at 48 hours (one generation); P. falciparum luciferase growth in erythrocytes, 48 h; Potency, µM (titrated, usually from 28.7 µM), for the others: at the highest dose activity change, negative = inhibition, usual class: inhibitors; 5.9% of 310,000 active; active = well fitted inhibition curve with a large enough effect; inconclusive = small, poorly fitted or top-dose-only effect, or another doubt; inactive = no such curve, though single readings can be large or run the other way; note: potency is the fitted concentration of half-maximal effect; % is set by controls: 0 for no effect and ±100 for the full control effect
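A one-generation exposure of luciferase-tagged malaria parasites in RPMI 1640/Albumax erythrocyte culture, 37 C and 5% CO2. Inhibition is inferred from decreased luminescence after adding detection reagent.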
Pf growth 96h: P. falciparum growth inhibition at 96 hours. Potency, µM (doses to about 28.7 µM), for the others: at the highest dose activity change, negative = inhibition, most hits filed as inhibitors. P. falciparum luciferase reporter growth, 96 h. 6.9% of 320,000 active. AID 504834; active = well fitted inhibition curve with a large enough effect; inconclusive = small, poorly fitted or top-dose-only effect, or another doubt; inactive = no such curve, though single readings can be large or run the other way; note: potency is the fitted concentration of half-maximal effect; % is set by controls: 0 for no effect and ±100 for the full control effect
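Infected RBCs, 2% Hct / 0.05% parasitemia final; luciferase-reporter P. falciparum; cpd 96 h, 37 C, 5% CO2; luciferase detection reagent; luminescence.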
SARS PLP yeast: SARS-CoV PLP inhibition in yeast. S. cerevisiae expressing SARS-CoV PLpro, growth rescue. Potency, µM (titrated, usually from 32.9 µM), without a hit: at the top dose activity, positive = growth rescue, actives largely listed as activators. 0.19% of 330,000 active; note: potency is the fitted concentration of half-maximal effect; 0% is about no effect; nearly all actives have a fitted effect of over 55% in size
* marks the source's active call; other numbers are inactive results; ? = inconclusive; · = no result shown; ! = not active in a repeat. Unless noted, calls come from the whole dose curve.

SMILES	CHX counter	NS1 inh	Shiga inhibitor	Pf growth 48h	Pf growth 96h	SARS PLP yeast
COC(C(=O)Nc1ccc(S(=O)(=O)Nc2ccc(F)cc2)cc1)c1ccccc1 (stereo not drawn)	-5	-8%	-8	5%	?	0%
O=C(O)CC/C(=N\Nc1ccc(S(=O)(=O)N2CCCC2)cc1[N+](=O)[O-])c1cccs1	-3	8%	-20	·	?	-6%
CN1[C@@H]2CC[C@H]1CC(OC(=O)[C@@H](O)c1ccccc1)C2 (stereo partly drawn)	·	-3%	·	-15%	-20%	·
Cc1ccc(Cl)cc1N1CCN(S(=O)(=O)c2c(C)[nH]c(C)c2C(=O)N2CCCCC2)CC1	-3	14%	-5	?	25%	1%
Cc1cc(/C=N/NC(N)=S)c(C)n1-c1ccc(Br)cc1	8	·	-8	?	20%	?
O=C(COC(=O)CCSc1ccc(Cl)cc1)NCc1ccco1	19*	5%	53	43%	44%	0%
CCOC(=O)c1cccc(NC(=O)c2ccc3c(c2)OCO3)c1	21*	-82%	33*	64%	-26%	-12%
Cn1c(NC(=O)C[n+]2cc(-c3ccccc3)n3c2CCC3)cc(=O)n(C)c1=O	-4	0%	-2	2.6µM*	0.83µM*	-4%
CCCOc1ccc(N2C(=O)CC(SC(=N)N3N=C(c4ccccc4)CC3c3ccccc3)C2=O)cc1 (stereo not drawn)	-1	·	-3	2.3µM*	-22%	3%
COc1cccc(S(=O)(=O)NCc2ccc(C(=O)NCC3CCCO3)cc2)c1 (stereo not drawn)	22	-4%	45*	22%	28%	15%
CC(C)(C)OC(=O)N1Cc2ccccc2C[C@H]1C(=O)O	-9	-3%	-18	11%	-24%	0%
CCOC(=O)c1[nH]c(C)c(C(=O)NC)c1C	-4	4%	-3	40%	389%	-7%
O=C(Nc1ccc2c(c1)OCO2)N1CCC(CO)(CC2CCCCO2)CC1 (stereo not drawn)	17*	2%	46*	-14%	-7%	-2%
NC(=O)CN1CCN(Cc2ccc3c(c2)OCO3)CC1	0	7%	·	7%	12µM*	-5%
COc1cccc(OC)c1OCC(=O)Nc1ccc(S(=O)(=O)N2CCCC2)cc1	·	·	·	·	·	-1%
C/C(=N\NC(=O)c1ccccc1O)c1ccc(Br)s1	64*	-9%	54*	13µM*	38%	-1%
Cn1cnnc1SCNC(=O)C(F)(F)F	-2	4%	32	22%	-8%	2%
CC(C)c1ccc(CNC(=O)C(=O)NCC2CCCO2)cc1 (stereo not drawn)	10	·	25	14%	?	1%
O=[N+]([O-])c1ccccc1NC(=S)N/N=C/c1ccc(O)c(O)c1	22*	7%	74*	392%	300%	0%
CC(O)CO (stereo not drawn)	·	·	·	2%	?	-11%
COCC(=O)Nc1ccc(-c2cn3cccnc3n2)cc1	27*	-13%	36	65%	?	-11%
CC(=O)N1C(=O)N(C)C2C1N(C)C(=O)N2C(C)=O (stereo not drawn)	-3	2%	-10	1%	?	6%
CC(=O)N1CCN(S(=O)(=O)c2cccc(C(=O)Nc3ccc4c(c3)OCO4)c2)CC1	15	·	32	-20%	?	0%
CCN(C(=O)c1cn(C)c(=O)c2cc(OC)c(OC)cc12)c1cc(C)ccc1C	-3	-1%	-11	9.3µM*	71%	0%
O=C(Nc1ccccc1)C1=C[C@H](c2ccc3c(c2)OCO3)C[C@H](OCCCCO)O1	47*	-6%	117*	55%	?	-2%
SMILES	CHX counter	NS1 inh	Shiga inhibitor	Pf growth 48h	Pf growth 96h	SARS PLP yeast
O=C(CNC(=O)C1CCCCC1)NNC(=O)c1ccccc1Br	-2	1%	-7	?	?	0%
Cc1ccc(C(=O)N/N=c2\sc3ccccc3n2C)cc1	20*	-7%	-6	22%	-14%	-8%
CCc1c(O)cc2n(c1=O)-c1ccc(Cl)cc1C2(C)C	-1	-34%	5	12µM*	-27%	-43%
CC(=O)N(C(C)=O)c1nc(-c2ccccc2)cn1/N=C/c1ccccc1	0	-45%	27	5%	9%	-1%
CC1CCCCN1CCNC(=O)c1ccc2c(c1)N(Cc1cccc(Cl)c1)C(=O)c1ccccc1S2=O (stereo not drawn)	-4	-3%	-9	2.9µM*	2%	2%
O=C(Nc1ccc(N2CCCCC2)cc1)c1ccccn1	-8	·	-21	-28%	23%	-4%
CCN(CC)c1ccc(C(=O)Nc2ccccc2)cc1[N+](=O)[O-]	37*	-39%	67*	63%	-20%	-4%
Cn1c(=O)c2c(nc(NC3CCCC3)n2C)n(C)c1=O	25*	1%	-3	12%	6%	-1%
Cc1cccc(NC(=O)Cn2c(=O)n(CCC(=O)NC3CCCC3)c(=O)c3ccccc32)c1	-4	-5%	-1	4%	2.1µM*	-4%
COc1ccc(C2c3ccc4ccccc4c3Oc3ncn(CCN4CCOCC4)c(=N)c32)cc1OC (stereo not drawn)	-3	1%	-16	9.3µM*	13µM*	1%
Cc1ccc(NC(=O)c2cc(S(=O)(=O)N3CCCC3)cn2C)cc1C	-1	2%	-2	?	46%	2%
Cc1cccc(/C=N/Nc2cc(N3CCOCC3)nc(N3CCOCC3)n2)c1	-3	12%	2	?	?	-55%
CCCCC(=O)Nc1ccc2oc(-c3ccncc3)nc2c1	13*	-16%	39*	-2%	-19%	-6%
CSC1=N/C(=C\c2ccccc2Cl)C(=O)N1N(C)C	8	-2%	-8	-20%	5%	1%
COc1ccc(OCc2cc(C(=O)NCCCc3ccccc3)no2)c(Cl)c1	2	-35%	7	?	9.3µM*	-1%
Cc1nc2ccc(NC(=O)c3nn(C(C)C)c(=O)c4ccccc34)cc2s1	-6	3%	-17	-14%	?	24%
O=C(CNC(=O)c1ccccc1F)OCc1nc2ccccc2s1	25	·	67*	36%	46%	0%
CN1C2CCC1CC(OC(=O)c1c[nH]c3ccccc13)C2 (stereo not drawn)	-2	-13%	-10	12µM*!	?	1%
CC(=O)c1ccc(N2CCN(C(=O)c3ccco3)C(C)C2)c(F)c1 (stereo not drawn)	-1	-2%	-3	-17%	8%	-3%
O=C(CCC(=O)N1CCCCCC1)NCc1ccc(F)cc1	2	17%	0	0%	-24%	-1%
Cc1nc(=O)c(-c2ccccc2)c(C)n1-c1cccc(C(=O)O)c1	-8	5%	-14	13%	23%	5%
